This passage reports binding signal results from paper PMC12864922, “TDP-43 directly inhibits mRNA accumulation in neurites through modulation of mRNA stability”.

The full ranking holds about 9,900 sequences; the median of “r (bound/input frequency ratio)” is about 0.7, and the highest 2% start at about 6.5. This excerpt belongs to a sample that is enriched for the highest values.

The labels stand for the following.
B1: ENSMUSG00000042529.391|Kcnj12 (ssRNA)
RNA: GGGAGUUCUACAGUCCGACGAUCGCUUCGAUAUCCGCAUGCUAAGACAUGAUCAGUCCGACUUGAGUCCCUGCCCUGCCCUGGUUAUGCAGGCUGUACGACGCAGUGUGCAUCAGUCUGAGGAGUCUGGUGGUAAGUAAGCCUCUGCAGCAGACCCUGUCGGAGGCCAUGGGGGCGUGUGUGUGUGUGUGUGUGUGUGUGUGUGUGUGUGUGUGUGUGUGUGUGUGUGAACAUGUGUGAGGGUGUGGAGGUCCCAGGGUGUGUGUAUGUGAAUGUCAGUGGCUUGGGUGCUGUGUGGAGAGAGCUCUUGCGGUCGCACUAGUGUGGAAUUCUCGGGUGUCAAGG
B2: ENSMUSG00000042529.413|Kcnj12 (ssRNA)
RNA: GGGAGUUCUACAGUCCGACGAUCGCUUCGAUAUCCGCAUGCUAGUGUGUGUGUGUGUGUGUGUGUGUGUGUGUGUGUGUGUGUGUGUGUGUGUGUGAACAUGUGUGAGGGUGUGGAGGUCCCAGGGUGUGUGUAUGUGAAUGUCAGUGGCUUGGGUGCUGUGUGGAGAGAGAGAGAGAGAGAGAGAGAGAGAGAGAGAGAGAGAGAGAGAGAGAGCUGCACAGGAUGAAGCAGCUGCCCUGAGCCCAUCUGGUGCUGUGCACCUGGUCCUUGUCCAGCCGAGGGCCUGGGGGCAGAAGAACACCUCUUGCGGUCGCACUAGUGUGGAAUUCUCGGGUGUCAAGG
B3: ENSMUSG00000042529.392|Kcnj12|56:60;127:179;184:189;193:197;209:219;242:247 (ssRNA)
RNA: GGGAGUUCUACAGUCCGACGAUCGCUUCGAUAUCCGCAUGCUAGAUCAGUCCGACUUGAGUCCCUGCCCUGCCCUGGUUAUGCAGGCUGUACGACGCACACACCAUCAGUCUGAGGAGUCUGGUGGUAAGUAAGCCUCUGCAGCAGACCCUGUCGGAGGCCAUGGGGGCCACACACACACACACACACACACACACACACACACACACACACACACACACACAACAACACACAGGCACACGAGGUCCCAGGCACACACAUACUGAAUGUCAGUGGCUUGGGUGCACACACGAGAGAGAGAGAGCUCUUGCGGUCGCACUAGUGUGGAAUUCUCGGGUGUCAAGG
B4: ENSMUSG00000042529.396|Kcnj12 (ssRNA)
RNA: GGGAGUUCUACAGUCCGACGAUCGCUUCGAUAUCCGCAUGCUACCUGCCCUGGUUAUGCAGGCUGUACGACGCAGUGUGCAUCAGUCUGAGGAGUCUGGUGGUAAGUAAGCCUCUGCAGCAGACCCUGUCGGAGGCCAUGGGGGCGUGUGUGUGUGUGUGUGUGUGUGUGUGUGUGUGUGUGUGUGUGUGUGUGUGUGAACAUGUGUGAGGGUGUGGAGGUCCCAGGGUGUGUGUAUGUGAAUGUCAGUGGCUUGGGUGCUGUGUGGAGAGAGAGAGAGAGAGAGAGAGAGAGAGAGAGAGAGCUCUUGCGGUCGCACUAGUGUGGAAUUCUCGGGUGUCAAGG
B5: ENSMUSG00000042529.389|Kcnj12 (ssRNA)
RNA: GGGAGUUCUACAGUCCGACGAUCGCUUCGAUAUCCGCAUGCUAGAUGCUGGCCACAGACAUGAUCAGUCCGACUUGAGUCCCUGCCCUGCCCUGGUUAUGCAGGCUGUACGACGCAGUGUGCAUCAGUCUGAGGAGUCUGGUGGUAAGUAAGCCUCUGCAGCAGACCCUGUCGGAGGCCAUGGGGGCGUGUGUGUGUGUGUGUGUGUGUGUGUGUGUGUGUGUGUGUGUGUGUGUGUGUGAACAUGUGUGAGGGUGUGGAGGUCCCAGGGUGUGUGUAUGUGAAUGUCAGUGGCUUGGGUGCUCUCUUGCGGUCGCACUAGUGUGGAAUUCUCGGGUGUCAAGG
B6: ENSMUSG00000043670.183|Diras1 (ssRNA)
RNA: GGGAGUUCUACAGUCCGACGAUCGCUUCGAUAUCCGCAUGCUAGACAGAAUCUGAGCCUCUUUGCUGGUCAUGUGUACUCUGGAGACUGUCCCCCAUGUCUGCCCUGAGUUACGGAGCCCCUGUGGUAUCUGCGAGACUGUCCAGGAGACUUGAGUGGCUCCUGGGCCUGUGUCCCACCCAGAUGAGGGUGACUUAGAAUUCUGUGUUUAUGUGCCUGUGUGUGUGGAUGGGUGUGUGUCUGUCUUGGGAUGGGGUGUUCUUGCACCACUUUGUGUUCUUAGUGAGACCACAGUGUAAGUGGCCUCUUGCGGUCGCACUAGUGUGGAAUUCUCGGGUGUCAAGG
B7: ENSMUSG00000042529.414|Kcnj12 (ssRNA)
RNA: GGGAGUUCUACAGUCCGACGAUCGCUUCGAUAUCCGCAUGCUAGUGUGUGUGUGUGUGUGUGUGUGUGUGUGUGUGUGUGUGUGUGUGUGAACAUGUGUGAGGGUGUGGAGGUCCCAGGGUGUGUGUAUGUGAAUGUCAGUGGCUUGGGUGCUGUGUGGAGAGAGAGAGAGAGAGAGAGAGAGAGAGAGAGAGAGAGAGAGAGAGAGAGCUGCACAGGAUGAAGCAGCUGCCCUGAGCCCAUCUGGUGCUGUGCACCUGGUCCUUGUCCAGCCGAGGGCCUGGGGGCAGAAGAACACACCAUACUCUUGCGGUCGCACUAGUGUGGAAUUCUCGGGUGUCAAGG
B8: ENSMUSG00000042529.395|Kcnj12 (ssRNA)
RNA: GGGAGUUCUACAGUCCGACGAUCGCUUCGAUAUCCGCAUGCUACCCUGCCCUGCCCUGGUUAUGCAGGCUGUACGACGCAGUGUGCAUCAGUCUGAGGAGUCUGGUGGUAAGUAAGCCUCUGCAGCAGACCCUGUCGGAGGCCAUGGGGGCGUGUGUGUGUGUGUGUGUGUGUGUGUGUGUGUGUGUGUGUGUGUGUGUGUGUGAACAUGUGUGAGGGUGUGGAGGUCCCAGGGUGUGUGUAUGUGAAUGUCAGUGGCUUGGGUGCUGUGUGGAGAGAGAGAGAGAGAGAGAGAGAGAGAGAGCUCUUGCGGUCGCACUAGUGUGGAAUUCUCGGGUGUCAAGG
B9: ENSMUSG00000042529.390|Kcnj12 (ssRNA)
RNA: GGGAGUUCUACAGUCCGACGAUCGCUUCGAUAUCCGCAUGCUAGGCCACAGACAUGAUCAGUCCGACUUGAGUCCCUGCCCUGCCCUGGUUAUGCAGGCUGUACGACGCAGUGUGCAUCAGUCUGAGGAGUCUGGUGGUAAGUAAGCCUCUGCAGCAGACCCUGUCGGAGGCCAUGGGGGCGUGUGUGUGUGUGUGUGUGUGUGUGUGUGUGUGUGUGUGUGUGUGUGUGUGUGAACAUGUGUGAGGGUGUGGAGGUCCCAGGGUGUGUGUAUGUGAAUGUCAGUGGCUUGGGUGCUGUGUGGCUCUUGCGGUCGCACUAGUGUGGAAUUCUCGGGUGUCAAGG
B10: ENSMUSG00000042529.394|Kcnj12 (ssRNA)
RNA: GGGAGUUCUACAGUCCGACGAUCGCUUCGAUAUCCGCAUGCUAUUGAGUCCCUGCCCUGCCCUGGUUAUGCAGGCUGUACGACGCAGUGUGCAUCAGUCUGAGGAGUCUGGUGGUAAGUAAGCCUCUGCAGCAGACCCUGUCGGAGGCCAUGGGGGCGUGUGUGUGUGUGUGUGUGUGUGUGUGUGUGUGUGUGUGUGUGUGUGUGUGUGAACAUGUGUGAGGGUGUGGAGGUCCCAGGGUGUGUGUAUGUGAAUGUCAGUGGCUUGGGUGCUGUGUGGAGAGAGAGAGAGAGAGAGAGAGAGCUCUUGCGGUCGCACUAGUGUGGAAUUCUCGGGUGUCAAGG

Sequence of TDP-43 (Q13148 whole entry): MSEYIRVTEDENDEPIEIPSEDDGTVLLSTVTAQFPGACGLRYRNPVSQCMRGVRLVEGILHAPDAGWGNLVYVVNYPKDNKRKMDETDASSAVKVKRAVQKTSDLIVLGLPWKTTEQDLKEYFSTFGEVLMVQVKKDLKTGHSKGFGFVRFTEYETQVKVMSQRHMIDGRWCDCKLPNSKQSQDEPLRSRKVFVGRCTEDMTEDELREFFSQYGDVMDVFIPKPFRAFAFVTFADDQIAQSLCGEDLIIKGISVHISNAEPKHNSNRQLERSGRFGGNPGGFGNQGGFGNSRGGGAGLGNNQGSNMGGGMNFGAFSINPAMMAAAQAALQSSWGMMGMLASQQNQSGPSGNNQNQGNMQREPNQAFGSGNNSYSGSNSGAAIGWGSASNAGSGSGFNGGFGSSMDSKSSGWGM

This assay concerns the target TDP-43 (Homo sapiens, UniProt Q13148 1-414). Nature of the assay: RNA Bind-n-Seq with designed 260-mer pool; 25 mM Tris-HCl, 150 mM KCl, 3 mM MgCl2, BSA (printed 500 mg/mL), 20 units/mL SUPERase IN; pH not stated; 500 nM RNA pool, 1 h, 4 C; TDP-43 5, 50, 500 nM; high values mean tight binding. The following applies: protein: recombinant; tags: SBP (GST cleaved off with PreScission; pGEX-GST-SBP). A digest of the protocol:
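The incubation lasted 1 h at 4 °C and used 500 nM of an in vitro-transcribed 260-nt 3′ UTR oligo pool with recombinant SBP-tagged TDP-43 at 5, 50 or 500 nM immobilized on streptavidin beads. It took place in 25 mM Tris-HCl, 150 mM KCl, 3 mM MgCl2, BSA and SUPERase IN. Bound RNA was washed, eluted with biotin, converted to cDNA, PCR-amplified and sequenced to give R, each oligo's normalized abundance in the bound sample divided by that in input. Two independent protein batches provided the duplicates.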
For B1, the binding signal was 10.1 R (bound/input frequency ratio).
Consider B2, for which the binding signal was 4.88 R (bound/input frequency ratio).
The result for B3 reads 2.98 R (bound/input frequency ratio); that for B4, 7.9 R (bound/input frequency ratio); that for B5, 7.39 R (bound/input frequency ratio).
With B6, the binding signal was 5.8 R (bound/input frequency ratio).
For the molecule B7, the binding signal was 5.01 R (bound/input frequency ratio).
On to B8, for which the binding signal is 5.73 R (bound/input frequency ratio).
The result for B9 reads 8.92 R (bound/input frequency ratio); that for B10, 5.55 R (bound/input frequency ratio).
